# Test results: PubChem BioAssay
# A number with no mark means an inactive call. For some of these results: Results with a measured potency or affinity are listed apart. Calls of active or inactive are those of the source. Unless noted, the rule behind the calls is not given here.
# Assays:
# [1] = antimalarial activity against Dd2 strain (AID 2302;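 active = growth inhibition above 50% at the single 2 µM test dose, taken to imply half-maximal potency below 2 µM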;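 note: 0% = DMSO untreated growth and 100% = chloroquine plus artemisinin killed control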); conditions: P. falciparum Dd2 in RBCs, LDH growth readout, 72 h; at 2 µM; hits give high values
# [2] = HepG2 cytotoxicity, primary screen, cytotoxicity control for P. falciparum antimalarial project, cell-based, ATP luminescence (AID 2303;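 active = inhibition above 50%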;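 note: 0% = DMSO wells and 100% = digitonin-killed cells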); conditions: HepG2 viability, 24-48 h, at 10 µM, hits give high values
# [3] = molecular target: L-lactate dehydrogenase (Plasmodium falciparum (isolate CDC / Honduras)) (UniProt Q27743); assay: PfLDH activity inhibition – cell lysate, 3D7 strain, counter-screen for P. falciparum growth inhibition project (AID 2304);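 note: 0% = vehicle and 100% = reference inhibitor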; conditions: P. falciparum 3D7 crude extract, LDH APAD/NBT absorbance; at 2 µM; hits give high values
# [4] = inhibition of 3D7 malaria parasite growth – strain 3D7 (AID 2306);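 note: 0% = DMSO wells and 100% = chloroquine plus artemisinin control wells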; conditions: P. falciparum 3D7 erythrocytic growth, LDH absorbance, 72 h; at 2 µM; hits give high values
# [5] = molecular target: Calcium-dependent protein kinase 1 (Plasmodium falciparum (isolate 3D7)) (UniProt P62344); assay: PfCDPK1 kinase inhibitors, biochemical, TCAMS library (AID 1159585; cut-off not given, nearly all actives have IC50 up to about 0.98 µM;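 note: inhibitors leave more ATP so luminescence rises with inhibition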); conditions: recombinant PfCDPK1, Kinase-Glo ATP depletion luminescence
# [6] = molecular target: Plasmodium falciparum protein kinase 6 (PK6, PF3D7_1337100) (UniProt Q8IDW1); assay: PfPK6 kinase inhibitors, biochemical, TCAMS library (AID 1159586); conditions: recombinant PfPK6, Kinase-Glo ATP depletion luminescence
# [7] = molecular target: Protein kinase 7 (PK7), Plasmodium falciparum 3D7 (PF3D7_0213400) (UniProt Q7YTF7); assay: inhibition of Plasmodium PK7 catalytic activity – biochemical, TCAMS antimalarial set, Kinase-Glo luminescence (AID 1159587); conditions: recombinant PfPK7, Kinase-Glo ATP depletion luminescence
# [8] = molecular target: Calcium-dependent protein kinase 4 (Plasmodium falciparum (isolate 3D7)) (UniProt Q8IBS5); assay: PfCDPK4 kinase inhibitors, biochemical, TCAMS library (AID 1159588; cut-off not given, nearly all actives have IC50 up to about 0.91 µM); conditions: recombinant PfCDPK4, Kinase-Glo ATP depletion luminescence
# Chain of Calcium-dependent protein kinase 4 (Plasmodium falciparum (isolate 3D7)) (Q8IBS5 whole entry, looked up): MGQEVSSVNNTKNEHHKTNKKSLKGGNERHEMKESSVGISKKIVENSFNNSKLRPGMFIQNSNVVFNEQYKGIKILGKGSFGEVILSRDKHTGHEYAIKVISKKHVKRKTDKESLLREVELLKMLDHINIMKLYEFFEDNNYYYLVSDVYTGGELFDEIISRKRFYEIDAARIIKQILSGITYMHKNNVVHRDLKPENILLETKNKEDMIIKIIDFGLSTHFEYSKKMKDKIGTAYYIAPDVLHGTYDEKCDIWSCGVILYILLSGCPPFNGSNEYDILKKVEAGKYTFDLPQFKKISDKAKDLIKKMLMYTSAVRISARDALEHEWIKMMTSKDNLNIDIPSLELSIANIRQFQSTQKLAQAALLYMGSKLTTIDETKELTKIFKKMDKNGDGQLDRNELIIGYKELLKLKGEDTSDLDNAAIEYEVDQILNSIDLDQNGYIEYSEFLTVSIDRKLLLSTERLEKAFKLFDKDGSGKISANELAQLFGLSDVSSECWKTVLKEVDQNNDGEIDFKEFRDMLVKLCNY
# Chain of L-lactate dehydrogenase (Plasmodium falciparum (isolate CDC / Honduras)) (Q27743 whole entry, looked up): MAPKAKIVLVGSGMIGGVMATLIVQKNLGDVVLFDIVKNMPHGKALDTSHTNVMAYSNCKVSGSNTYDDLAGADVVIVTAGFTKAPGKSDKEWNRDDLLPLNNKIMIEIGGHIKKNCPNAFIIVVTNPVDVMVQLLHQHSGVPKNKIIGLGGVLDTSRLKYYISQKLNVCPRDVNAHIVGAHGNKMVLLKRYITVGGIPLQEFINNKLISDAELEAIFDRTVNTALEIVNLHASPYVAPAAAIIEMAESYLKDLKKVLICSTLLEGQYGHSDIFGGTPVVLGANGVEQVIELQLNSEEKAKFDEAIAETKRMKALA
# Chain of Protein kinase 7 (PK7), Plasmodium falciparum 3D7 (PF3D7_0213400) (Q7YTF7 1-343): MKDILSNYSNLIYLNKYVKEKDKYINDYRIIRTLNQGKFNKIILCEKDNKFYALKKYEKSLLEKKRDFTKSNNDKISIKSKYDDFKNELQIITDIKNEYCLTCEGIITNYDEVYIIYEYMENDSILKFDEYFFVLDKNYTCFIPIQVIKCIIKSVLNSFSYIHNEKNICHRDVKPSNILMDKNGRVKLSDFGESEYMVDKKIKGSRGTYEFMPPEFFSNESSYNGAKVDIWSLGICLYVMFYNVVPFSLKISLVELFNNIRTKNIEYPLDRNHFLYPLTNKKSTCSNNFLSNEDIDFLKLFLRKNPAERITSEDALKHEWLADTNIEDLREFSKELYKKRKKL
# Chain of Plasmodium falciparum protein kinase 6 (PK6, PF3D7_1337100) (Q8IDW1 1-305): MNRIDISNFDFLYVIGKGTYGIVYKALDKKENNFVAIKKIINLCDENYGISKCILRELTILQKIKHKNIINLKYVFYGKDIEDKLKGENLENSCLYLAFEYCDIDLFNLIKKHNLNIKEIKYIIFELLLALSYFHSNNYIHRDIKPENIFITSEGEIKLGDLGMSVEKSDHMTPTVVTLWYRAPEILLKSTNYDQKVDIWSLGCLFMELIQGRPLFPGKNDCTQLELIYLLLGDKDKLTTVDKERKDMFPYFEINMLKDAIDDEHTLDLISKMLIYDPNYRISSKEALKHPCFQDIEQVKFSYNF
# Chain of Calcium-dependent protein kinase 1 (Plasmodium falciparum (isolate 3D7)) (P62344 whole entry, looked up): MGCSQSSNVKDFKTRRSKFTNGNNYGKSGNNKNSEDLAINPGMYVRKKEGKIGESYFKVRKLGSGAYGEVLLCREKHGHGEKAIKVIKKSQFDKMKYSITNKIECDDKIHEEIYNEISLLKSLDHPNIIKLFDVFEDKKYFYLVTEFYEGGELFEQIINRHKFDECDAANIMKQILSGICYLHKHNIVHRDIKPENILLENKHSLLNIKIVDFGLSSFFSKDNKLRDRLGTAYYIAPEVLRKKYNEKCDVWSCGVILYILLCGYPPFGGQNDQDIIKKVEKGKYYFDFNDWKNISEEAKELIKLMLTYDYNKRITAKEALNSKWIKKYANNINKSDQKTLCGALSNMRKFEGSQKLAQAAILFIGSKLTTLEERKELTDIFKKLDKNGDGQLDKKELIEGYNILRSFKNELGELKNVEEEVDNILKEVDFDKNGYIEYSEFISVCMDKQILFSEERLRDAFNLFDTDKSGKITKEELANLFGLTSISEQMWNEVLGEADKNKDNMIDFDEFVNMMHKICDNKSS
SMILES,growth inhibition [1],inhibition [2],inhibition [3],growth inhibition [4],outcome [5],outcome [6],outcome [7],outcome [8]
Fc1cccc(Nc2nc(NCc3ccc4ccsc4c3)nc(Nc3cccc(F)c3)n2)c1,11%,-2%,-1%,94% (active),inactive,inactive,inactive,inactive
O=C(c1ccco1)N1CCN(c2nc(-c3ccc(Cl)cc3)nc3ccccc23)CC1,91% (active),13%,5%,96% (active),inactive,inactive,inactive,inactive
CCN(CC)c1ccc(C=CC(=O)NCCN2CCC(N(C)C3CCCCC3C)CC2)cc1 (centres undefined),18%,29%,-3%,88% (active),inactive,inactive,inactive,inactive
CCCCCCOc1ccc(C(=O)NCCC2CCN(CCCCCNC(=O)C=Cc3ccc(Cl)c(Cl)c3)CC2)cc1,10%,13%,0%,99% (active),inactive,inactive,inactive,inactive
CN(C)CCn1c(=N)n(CC(O)c2ccc(Cl)c(Cl)c2)c2ccccc21 (centres undefined),6%,20%,-2%,99% (active),inactive,inactive,inactive,inactive
Cc1oc(-c2ccccc2)nc1CCOc1ccc(C[C@H](Nc2ccccc2C(=O)c2ccccc2)C(=O)NCc2ccccn2)cc1,54% (active),-2%,-1%,88% (active),inactive,inactive,inactive,inactive
CCNc1cc(C)nc(Nc2ccc(NC(=O)c3c(F)cccc3Cl)cc2)n1,89% (active),49%,-4%,102% (active),inactive,inactive,inactive,inactive
C=C[C@]1(C)C[C@@H](OC(=O)CNC[C@@H](O)CN2C[C@H](c3ccnc4ccc(OC)nc34)OC2=O)[C@]2(C)[C@H](C)CC[C@]3(CCC(=O)[C@H]32)[C@@H](C)[C@@H]1O,82% (active),0%,-3%,89% (active),inactive,inactive,inactive,inactive
Cc1ccc2c(=O)cc(CCc3cccc(F)c3F)n(CC(=O)N(Cc3ccc(-c4ccc(C(F)(F)F)cc4)cc3)C3CCN(C(C)C)CC3)c2n1,49%,58% (active),-2%,100% (active),inactive,inactive,inactive,inactive
OCC1CCCCN1Cc1cccc(-c2cccc(-c3nc4ccccc4[nH]3)c2)c1 (centres undefined),4%,24%,0%,95% (active),inactive,inactive,inactive,inactive
N#Cc1ccccc1C1CCN(C2CCC(Nc3cc(-c4cccnc4)ccn3)CC2)CC1 (centres undefined),78% (active),38%,5%,100% (active),inactive,inactive,inactive,inactive
CC(C)(C)c1ccc(NC(=O)c2cccc(CN3CCCN(Cc4cccc(O)c4)CC3)c2)cc1,69% (active),97% (active),4%,101% (active),inactive,inactive,inactive,inactive
O=C(/C=C/c1ccc(Cl)c(Cl)c1)NCCCCCN1CCC(C(=O)Nc2ccc(F)c(Cl)c2)CC1,-3%,25%,2%,100% (active),inactive,inactive,inactive,inactive
CN1CCN(c2ccc(-c3cccc(NC(=O)c4cccc([N+](=O)[O-])c4)c3)nn2)CC1,35%,21%,-1%,99% (active),inactive,inactive,inactive,inactive
COc1ccccc1-c1cccc(Nc2c(Nc3ccc(Cl)cc3)c(=O)c2=O)c1,47%,20%,0%,81% (active),inactive,inactive,inactive,inactive
CCCCCCN1CCCN(Cc2ccc(C(=O)Nc3ccc(C)c(F)c3)cc2)CC1,58% (active),47%,0%,92% (active),inactive,inactive,inactive,inactive
COc1ccc2nccc([C@@H](O)CN3CCC(NCc4ccc5c(c4)NC(=O)CS5)CC3)c2c1,36%,-4%,-1%,102% (active),inactive,inactive,inactive,inactive
COc1ccc(NC(=O)Nc2ccc(Nc3nc(C)cc(N(C)C)n3)cc2)cc1,99% (active),11%,-3%,102% (active),inactive,inactive,inactive,inactive
COc1ccc2ccc(OC)c(CNCCCCCCNCc3c(OC)ccc4ccc(OC)cc34)c2c1,32%,100% (active),-6%,101% (active),inactive,inactive,inactive,inactive

SMILES,growth inhibition [1],inhibition [2],inhibition [3],growth inhibition [4],outcome [5],outcome [6],outcome [7],outcome [8]
O=C(Nc1cccc(C(F)(F)F)c1)c1cccc(S(=O)(=O)NCC2CCCN(CC3CCCCC3)C2)c1 (centres undefined),11%,17%,-1%,99% (active),inactive,inactive,inactive,inactive
COc1ccc(O)c(C(=O)c2cc(C#N)c(=O)n(-c3ccc(Oc4ccccc4)cc3)c2)c1,20%,22%,5%,97% (active),inactive,inactive,inactive,inactive
COc1cc2c(cc1OC)C(c1ccc(Br)cc1)CN(C)CC2 (centres undefined),-3%,8%,-3%,86% (active),inactive,inactive,inactive,inactive
CCc1nc(N)nc(N)c1-c1ccc(F)c(F)c1,-1%,58% (active),-3%,98% (active),inactive,inactive,inactive,inactive
O=C(CCCCCNC(=O)c1ccc(O)c(-c2ccc(Cl)c(Cl)c2)c1)NCCN1CCOCC1,0%,-7%,-3%,95% (active),inactive,inactive,inactive,inactive
Clc1ccccc1OCc1ccccn1,2%,2%,-3%,85% (active),inactive,inactive,inactive,inactive
CCCCCCCCn1c2c(c(=N)c3c1CCC3)CCC2,93% (active),47%,-5%,99% (active),inactive,inactive,inactive,inactive
CS(=O)(=O)c1ccc(CCNCc2ccc(-c3ccc(CN(C(=O)c4ccc(Cl)nc4)C4CCN(Cc5ccccc5)CC4)cc3)nc2)cc1,70% (active),24%,-2%,93% (active),inactive,inactive,inactive,inactive
CN1CCC(C(=O)Nc2cccc(-c3ccc(-c4nc5ccc(C(F)(F)F)cc5[nH]4)cc3)c2)CC1,99% (active),38%,-4%,100% (active),inactive,inactive,inactive,inactive
C=CCC(C(=O)Nc1ccnc2ccc(OC)cc12)C1CCN(CCCCCCC)CC1 (centres undefined),84% (active),20%,-7%,86% (active),inactive,inactive,inactive,inactive
O=C(Nc1ccc(Oc2ccccc2)cc1)N(Cc1ccc(-c2ccc(CN3CCNCC3)cc2)cc1)C1CCN(Cc2ccccc2)CC1,73% (active),31%,-1%,101% (active),inactive,inactive,inactive,inactive
CN(CCON1C(N)=NC(N)=NC1(C)C)c1ccccc1,93% (active),64% (active),1%,97% (active),inactive,inactive,inactive,inactive
O=C(c1cccc(-c2cccc(-c3nc4ccccc4[nH]3)c2)c1)N1CCCCC1CN1CCC(O)C1 (centres undefined),56% (active),66% (active),2%,100% (active),inactive,inactive,inactive,inactive
O=C(/C=C/c1ccc(C(F)(F)F)cc1)NCCCCCN1CCCN(C(=O)Nc2ccc(Cl)cc2)CC1,-1%,28%,-1%,99% (active),inactive,inactive,inactive,inactive
COc1ccccc1CCNc1ncnc2c1[nH]c1ccc(F)cc12,68% (active),49%,0%,95% (active),inactive,inactive,inactive,inactive
CC(=O)c1ccc(NC(=O)Nc2ccc3nccc(N4CCN(C)CC4)c3c2)cc1,93% (active),2%,-1%,101% (active),inactive,inactive,inactive,inactive
Cc1cccc2[nH]c(-c3ccc(-c4cccc(CNCc5cnn(-c6ccccc6)n5)c4)s3)nc12,58% (active),40%,-1%,98% (active),inactive,inactive,inactive,inactive
Cc1sc2cc(Cl)cc(Cl)c2c1S(=O)(=O)Nc1ccc2nccc(N3CCNCC3)c2c1,99% (active),24%,-8%,100% (active),inactive,inactive,inactive,inactive
CS(=O)(=O)c1ccc(CCNCc2ccc(-c3ccc(CN(C(=O)C4CC(=O)c5ccccc54)C4Cc5ccccc5C4)cc3)nc2)cc1 (centres undefined),21%,5%,-7%,90% (active),inactive,inactive,inactive,inactive
